Source: PubChem BioAssay AID890 (National Center for Advancing Translational Sciences (NCATS), 2007)
Several values for one entry are separate records, joined by “and”; a condition that tells them apart may be missing. Equal entries are not always repeated. Activity calls are given as the source filed them. Calls follow the shape of the dose curve; as a rule, active = well fitted activation curve with a large enough effect; inactive = flat fitted curve, though single readings scatter.

assay: Confirmation Concentration-Response Assay for Epigenetic Modulators; settings: murine C127i cells, silenced GFP reporter derepression, imaging; series mostly up to 46 µM; GFP activation: at the top concentration
From the text: NIH Molecular Libraries Screening Centers Network [MLSCN] NIH Chemical Genomics Center [NCGC] MLSCN Grant: 1 X01 MH079860-01 Assay Provider: Elisabeth D. Martinez, University of Texas SW Medical Center NCGC Assay Overview: The Locus Derepression assay detects the derepression of a GFP reporter that is stably integrated in a region of the genome of murine c127i mammary cells that is presumably silenced. GFP transcription in this construct is controlled by a CMV promoter, which normally is strong and constitutively active. However, this line was selected for lack of constitutive expression of the GFP protein. GFP production can be induced by incubating the cells with histone deacetylase or DNA methyltransferase inhibitors. Compounds that cause derepression of the locus to express GFP are identified by enumerating GFP positive cells using a laser-scanning microplate cytometer.
NCGC Assay Protocol Summary: Two hundred and fifty cells in 5 uL per well were dispensed into black, clear-bottom 1536-well plates. Twenty-three nL compound was transferred to the assay plate and cells were incubated 30 hours at 37 C. Medium was removed, cells were washed two times with PBS, and GFP-positive cells were enumerated as fluorescent objects between the sizes of 20 to 120 um width and depth using a laser-scanning microplate imager (Acumen Explorer Ex3, TTP Labtech) Keywords: NIH Roadmap, MLSCN, MLI, MLSMR, qHTS, NCGC, qHTS, HDAC, DNMT, HAT, DNA methyltransferases, histone acetyl transferases, histone deacetylases

SMILES | Potency | GFP activation
O=C1OCCC1Sc1cccc2cccnc12 (stereo not given) | 7.44 µM (active) | 
CCCCC1CC1C(=O)Nc1ccc(OC)c(OC)c1 (stereo not given) | 14.3 µM (active) | 
CC(C)C(=O)NC(c1cccs1)c1cc(Cl)c2cccnc2c1O (stereo not given) |  | 0% (inactive)
CCN(CC)c1ccc2cc(-c3nc4ccccc4[nH]3)c(=O)oc2c1 | 0.56 µM (active) | 
O=Nc1ccc(O)c2ncccc12 | 2.78 µM (active) | 
Oc1c(C(Nc2ccccc2C(F)(F)F)c2ccccn2)ccc2cccnc12 (stereo not given) |  | 0% (inactive)
O=C(CSc1cccc2cccnc12)NCc1ccccc1 |  | 1.5% (inactive)
S=C1SCN(C2CCCC2)CN1Cc1ccco1 |  | 2.5% (inactive)
COCc1cc(CN2CCN(C)CC2)c(O)c2ncccc12 | 37.6 µM (active) | 
CN1CCN(Cc2cc(Cl)c3cccnc3c2O)CC1 | 6.08 µM (active) | 
Cc1cc(C)n(-c2nc(N(C)C)nc(N(C)C)n2)n1 |  | 0.5% (inactive)
O=C(Oc1cccc2cccnc12)c1ccc(Br)o1 | 14.6 µM (active) | 
Cc1cc(C)n(-c2nc(NC(C)C)nc(NC(C)C)n2)n1 | inactive | 
CC(C)C(=O)NC(c1ccc(N(C)C)cc1)c1ccc2cccnc2c1O (stereo not given) | 8.14 µM (active) | 
O=C(Cc1ccccc1)NC(c1ccco1)c1ccc2cccnc2c1O (stereo not given) | 16.2 µM (active) | 
CC(C)C(=O)NC(c1ccc(C(C)C)cc1)c1cc(Cl)c2cccnc2c1O (stereo not given) |  | 2% (inactive)
Cc1ccc(N=Nc2ccc(O)c3ncccc23)cc1C |  | 0% (inactive)
Oc1c(C(Nc2ccccn2)c2ccco2)cc(Cl)c2cccnc12 (stereo not given) |  | 1.5% (inactive)
Oc1ccc(COCc2ccccc2)c2cccnc12 |  | 1.5% (inactive)
O=C(CC(c1ccco1)S(=O)(=O)c1ccccc1)c1ccc(F)cc1 (stereo not given) |  | 8% (inactive)

SMILES | Potency | GFP activation
CN(C)C(=O)CSc1cccc2cccnc12 | 6.96 µM (active) | 
O=C(CSc1cccc2cccnc12)N1CCCC1 | 8.94 µM (active) | 
Oc1c(C(Nc2ccccn2)c2ccccn2)ccc2cccnc12 (stereo not given) | 36.2 µM (active) | 
CC(C)C(=O)NC(c1ccco1)c1ccc2cccnc2c1O (stereo not given) | 7.57 µM (active) and 4.6 µM (active) | 
CCNc1nc(NCC)nc(-n2cc(C(=O)c3cc(Cl)ccc3O)cn2)n1 |  | 2.5% (inactive)
CCOCc1ccc(O)c2ncccc12 | 4.97 µM (active) | 
CCN1CSC(=S)N(CC)C1 | 7 µM (active) | 
Cc1cc(C)n(-c2nc(NC(C)C)nc(NC(C)(C)C)n2)n1 |  | 4.5% (inactive)
Cc1cc(NC(c2ccccn2)c2ccc3cccnc3c2O)no1 (stereo not given) | 8 µM (active) | 
CCNc1nc(NCC)nc(-n2nc(C)cc2C)n1 |  | 2.5% (inactive)
CN1C(=S)SC(c2ccccc2)N(C)C1c1ccccc1 (stereo not given) |  | 0.5% (inactive)
COc1ccc(C)cc1NC(c1ccccn1)c1ccc2cccnc2c1O (stereo not given) |  | 1% (inactive)
COC(=O)c1cccc(NC(c2ccccn2)c2ccc3cccnc3c2O)c1 (stereo not given) |  | 0.5% (inactive)
CC(/C=C/C(=O)NO)=C\[C@@H](C)C(=O)c1ccc(N(C)C)cc1 | 1.12 µM (active) | 
Cc1ccc2ccc(C(Nc3cccc(Cl)c3)c3ccccn3)c(O)c2n1 (stereo not given) |  | 0.5% (inactive)
CC(C)C(=O)NC(/C=C/c1ccccc1)c1cc([N+](=O)[O-])c2cccnc2c1O (stereo not given) |  | 3.5% (inactive)
COc1ccc(C(NC(=O)C(C)C)c2ccc3cccnc3c2O)cc1 (stereo not given) | 7.83 µM (active) | 
c1cnn(-c2nc(N3CCOCC3)nc(N3CCOCC3)n2)c1 |  | 1% (inactive)
CC(C)C(=O)NC(c1ccco1)c1cc([N+](=O)[O-])c2cccnc2c1O (stereo not given) |  | 7% (inactive)
O=C(CSc1cccc2cccnc12)Nc1ccccc1 |  | 2% (inactive)
